From PubChem BioAssay (NCI)
This is part of a sample that, as a whole, favours compounds with a hit. Of some 83,000 tested, about 20% had one in any assay.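 96-well plates, one dose, 48 hours. Percent growth reported; active if below 10.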 A number with no mark means an inactive call. The source made the active and inactive calls.

Assays:
Assay in all cases: NCI-60 one-dose screen, 48 h (100 = growth as untreated, 0 = no growth, -100 = all killed)
Conditions in all cases: 10 µM
DU-145 prostate = test system: DU-145 prostate
K-562 leukemia = test system: K-562 leukemia
MALME-3M melanoma = test system: MALME-3M melanoma
MDA-MB-231 breast = test system: MDA-MB-231 breast
RXF 393 renal = test system: RXF 393 renal
SF-268 CNS = test system: SF-268 CNS
SF-295 CNS = test system: SF-295 CNS
SF-539 CNS = test system: SF-539 CNS
UACC-257 melanoma = test system: UACC-257 melanoma
M14 melanoma = test system: M14 melanoma
HCT-15 colon = test system: HCT-15 colon
HT29 colon = test system: HT29 colon
SNB-75 CNS = test system: SNB-75 CNS
SNB-19 CNS = test system: SNB-19 CNS
U251 CNS = test system: U251 CNS
PC-3 prostate = test system: PC-3 prostate
SK-MEL-5 melanoma = test system: SK-MEL-5 melanoma
UACC-62 melanoma = test system: UACC-62 melanoma
LOX IMVI melanoma = test system: LOX IMVI melanoma
SK-MEL-28 melanoma = test system: SK-MEL-28 melanoma

SMILES	growth (DU-145 prostate)	growth (K-562 leukemia)	growth (MALME-3M melanoma)	growth (MDA-MB-231 breast)	growth (RXF 393 renal)	growth (SF-268 CNS)	growth (SF-295 CNS)	growth (SF-539 CNS)	growth (UACC-257 melanoma)	growth (M14 melanoma)	growth (HCT-15 colon)	growth (HT29 colon)	growth (SNB-75 CNS)	growth (SNB-19 CNS)	growth (U251 CNS)	growth (PC-3 prostate)	growth (SK-MEL-5 melanoma)	growth (UACC-62 melanoma)	growth (LOX IMVI melanoma)	growth (SK-MEL-28 melanoma)
O=C1NC(=NC23CC4CC(CC(C4)C2)C3)N/C1=C\c1ccc2ncoc2c1	7.99% (active)	12.1%	-24.3% (active)	-1.98% (active)	-52.5% (active)	9.72% (active)	11.2%	-49.2% (active)	4.63% (active)	29.4%	0.0072% (active)	4.66% (active)	-8.6% (active)	6.88% (active)	10%	5.37% (active)	1.95% (active)	-71.4% (active)	0.372% (active)	-18.6% (active)
Nc1cccnc1/C=N/NC(=S)NCCNC(=O)c1ccc(-n2nc(-c3ccccc3O)nc2-c2ccccc2O)cc1	27.9%	7.44% (active)	14.3%	19.8%	-10.6% (active)	32.8%	-6.19% (active)	-23.2% (active)	7.34% (active)	-39% (active)	17.9%	-42.8% (active)	48.1%	13.2%	12.4%	9.05% (active)	-42% (active)	-62.6% (active)	-45.2% (active)	14.8%
CC1=C2C(=C[C@@](C)(CO)[C@@H]2O)/C(=N\N)[C@](C)(O)C12CC2	1.63% (active)	19.3%	-76.2% (active)	-21% (active)	-90.5% (active)	-3.67% (active)	-14.8% (active)	-75.8% (active)	-49.4% (active)	5.88% (active)	-17.1% (active)	-11% (active)	-85.1% (active)	-16% (active)	12%	6.9% (active)	-61.1% (active)	-81.7% (active)	-64.3% (active)	
O=C(Nc1ccc(I)cc1F)c1cc(-c2ccc(F)cc2F)ccc1O	21.5%	7.69% (active)	-21.4% (active)	-1.69% (active)	-9.21% (active)	8.16% (active)	-37.7% (active)	0.0441% (active)	-7.17% (active)	28.8%	5.34% (active)	17%	-23.7% (active)	11.3%	4.61% (active)	2.22% (active)	-75.3% (active)	-14.4% (active)	6.5% (active)	4.38% (active)
Brc1ccc(/C=N/Nc2ncnc3sc4c(c23)CCN(Cc2ccccc2)C4)cc1	47.2%	20.9%	38.7%	22.1%	66.7%	74.2%	58.7%	71.4%	56.7%	-12.1% (active)	58.3%	4.77% (active)	-7.37% (active)	99.9%	61.1%	61.6%	94.8%	90.3%	46.9%	41.9%
O=C(c1ccc(O)cc1)C1[C@H](c2ccccc2Br)[C@@H](c2ccccc2)NC12C(=O)Nc1ccc(Br)cc12 (stereo partly drawn)	70.2%	29.9%	78.7%	46.3%	55.3%	40%	26.6%	49.1%	65.4%	54.6%	36.8%	26.8%	31.5%	53.4%	26.5%	23.3%	56.9%	42.3%	15.8%	77.7%
O=C(N/N=C/c1ccc(B(O)O)o1)c1[nH]c2ccc(Br)cc2c1-c1ccccc1	40.9%	7.21% (active)	61.1%	28.1%	1.27% (active)	51.1%	-8.66% (active)	-33.4% (active)	63.4%	20.1%	16.1%	3.98% (active)	98.1%	40.7%	10.1%	19.2%	11.5%	19.4%	32.9%	62.1%
O=C(c1ccc(Cl)cc1)C1[C@H](c2ccccc2Br)[C@@H](c2ccccc2)NC12C(=O)Nc1ccccc12 (stereo partly drawn)	17.6%	3.71% (active)	39.6%	8.15% (active)	-12.6% (active)	27.9%	12.9%	13.5%	33.8%	17.1%	12%	-16% (active)	33.1%	31.6%	21.5%	17.3%	-15.9% (active)	7.38% (active)	-69.1% (active)	44.8%
CO[C@@H]1CSS[C@H]1Cn1nc(-c2ccc(Oc3ccccc3)cc2)c2c(N)ncnc21	73.5%	8.2% (active)	63.4%	72.6%	35.5%	70%	43.1%	50%	40.8%	-64.2% (active)	66.9%	51.1%	113%	71.8%	60%	51.7%	25.7%	-11.1% (active)	53.7%	-0.701% (active)
O=C(Nc1cccc(-c2cn(-c3ccc4oc(=O)ccc4c3)nn2)c1)Nc1cc(C(F)(F)F)cc(C(F)(F)F)c1	30.2%	9.1% (active)	29.8%	34.7%	-5.05% (active)	62.2%	-45.7% (active)	19.1%	50.2%	55.5%	19%	44.9%	17.8%	27.4%	13.4%	27.7%	2.67% (active)	11.3%	17.2%	22.5%
Cc1ccc([N+](=O)[O-])c(C(=O)Nc2ccc(-c3ccc4c(c3)NC(=O)/C4=C\c3ccc[nH]3)cc2)c1	10.5%	28%	55.5%	55.1%	87.4%	14.2%	-65.3% (active)	73.7%	81.4%	34.2%	-17.3% (active)	46.5%	42.7%	30.6%	6.92% (active)	21.3%	101%	39.5%	21.9%	94.8%
COc1ccsc1/C=N/NC(=O)c1[nH]c2ccc(Br)cc2c1-c1ccccc1	11.7%	1.22% (active)	22.3%	3.17% (active)	30.8%	17.2%	-7.83% (active)	-18.5% (active)	11.4%	5.95% (active)	1.32% (active)	-12.2% (active)	20.1%	21.8%	6.55% (active)	5.35% (active)	-47.3% (active)	9.1% (active)	-18% (active)	30.8%
O=c1oc2ccc(-c3ccc(F)cc3F)cc2c(=O)n1-c1ccc(F)c(Cl)c1	12.6%	3.74% (active)	-29.1% (active)	-27.6% (active)	-19.7% (active)	2.31% (active)	-80.3% (active)	-5.14% (active)	-15.9% (active)	12.8%	-23.6% (active)	23.1%	-23.7% (active)	12.5%	7.08% (active)	5.69% (active)	-91.6% (active)	-60.2% (active)	-69.9% (active)	-21% (active)
CC(=O)Nc1ccc(-n2cnc3cc(-c4ccc(O)cc4)ccc32)cc1C	60.8%	41.2%	58.9%	49.3%	43.4%	53.1%	52.8%	41.5%	61.2%	42.3%	49.2%	61.6%	58.4%	58.4%	47.7%	58.5%	46.4%	42.9%	53.3%	
CN1CCN(Cc2ccc(C(=O)Nc3cccc(Nc4ccc5cc(O)ccc5n4)c3)cc2C(F)(F)F)CC1	-16.1% (active)	-55.8% (active)	-88.7% (active)	-55% (active)	-87.8% (active)	-26% (active)	-96.9% (active)	-95.5% (active)	-79.1% (active)	-40.2% (active)	-81% (active)	-49.4% (active)	-11.4% (active)	-54% (active)	-65% (active)	-22.9% (active)	-99.7% (active)	-90.1% (active)	-93.5% (active)	-91.9% (active)
